Screening results: PubChem, Broad Institute
HSF1 activator = increases HSF-1 driven luciferase reporter signal | AID 504408 | 300,000 compounds, 1.7% hits | NIH3T3-HGL HSF-1 luciferase reporter, MG132, 8 h; 100% = twice DMSO control signal | activation, % at 9 µM;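 active = mean replicate activation of at least 50% with a set share of replicates each reaching 50%; inconclusive = only one of those two conditions met; inactive = mean below 50% and too few replicates reaching it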
HSF1 inhib = HSF1 inhibition | NIH3T3-HGL HSE-luciferase, MG132-induced, luminescence 8 h; active compounds read low | activity change, negative = inhibition, % at 7.5 µM (by protocol) | 300,000 compounds, 0.77% hits;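 active = more than half of replicate wells show activity change below -50%, luminescence cut by over half; inconclusive = some wells, but at most half, below -50%; inactive = no replicate well below -50%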;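 also: luciferase reports HSF-1 transcriptional activity via heat shock element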
Wnt act = Wnt/beta-catenin pathway activation; activation, % at 9.35 µM; 300,000 compounds, 1.2% hits; Wnt/beta-catenin reporter cell assay, activator, plate reader; in the data active = activation above about 30%, passing the limit was not always enough; inconclusive = no clear call, values can overlap the other calls
MITF TRPM1 HTS = MITF TRPM1 promoter activation in melanoma cells; SK-MEL-5 TRPM1-promoter luciferase, 24 h; % of positive control, neutral wells = 0; AID 588334; 300,000 compounds, 0.75% hits; activation, % at 12.5 µM;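 active = mean activation of at least 80% with every replicate also reaching 80%; inconclusive = mean reaches 80% but some replicate falls short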
esBAF inh = blocks esBAF chromatin remodeling in mouse ES cells; Bmi1-luciferase knock-in reporter, 24 h; 100% = twice the neutral-well signal; reporter increase, % at 12.5 µM; 350,000 compounds, 2% hits; AID 602393; in the data active = activation above about 40%; inconclusive = no clear call, values can overlap the other calls;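 also: a rise in the Bmi1 reporter signal indicates esBAF inhibition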
A number is an active result. In the library only some 3.9% were active in any assay of this set; here they are far more common.

Screening CO[C@@H]1CN(C)C(=O)c2ccc(NC(=O)Nc3c(C)noc3C)cc2OC[C@@H](C)N(C)C[C@@H]1C returned esBAF inh inactive.
Cc1cccc(N/N=C/c2ccncc2)c1 was read as HSF1 activator inactive, HSF1 inhib inactive, Wnt act inactive, MITF TRPM1 HTS 129.1 and esBAF inh inactive.
COc1ccc(/C=C/C(=O)N2CCC(c3ccccc3)C2)cc1 (centres undefined) was read as HSF1 activator inactive, HSF1 inhib inactive, Wnt act inactive and MITF TRPM1 HTS inactive.
For O=C(Nc1cccc2ccccc12)c1cn(-c2ccccc2)nc1-c1cccs1 the results were HSF1 activator inactive, HSF1 inhib inactive, Wnt act inactive and MITF TRPM1 HTS inactive.
COc1ccc(NC(=O)Nc2cccc3c2O[C@H](CN(C)C(=O)Nc2cccc4ccccc24)[C@H](C)CN([C@@H](C)CO)C3=O)cc1 was read as esBAF inh inactive.
Screening COc1ccc(C(=O)Nc2ccccc2C(=O)NCc2ccco2)cc1OC returned HSF1 activator inactive, HSF1 inhib inactive, Wnt act 48 and esBAF inh inactive.
For CC(C)c1ccc(/C=N/N2CCCCC2)cc1 the results were HSF1 activator inactive, HSF1 inhib inactive, Wnt act 45 and MITF TRPM1 HTS 98.
For O=C(c1cc(COc2c(F)cccc2F)on1)N1CCC(c2ccccc2Cl)C1 (centres undefined) the results were HSF1 activator inactive, HSF1 inhib inactive, Wnt act inactive, MITF TRPM1 HTS inactive and esBAF inh 45.
`COc1ccc(C2(C)CC(C)(C)Nc3ccccc32)cc1` (centres undefined) gave HSF1 activator inactive, HSF1 inhib inactive, Wnt act inactive and esBAF inh inactive.
Screening O=C(NCCCN1CCC(Cc2ccccc2)CC1)c1ccc2nc(N3CCOCC3)sc2c1 returned HSF1 activator inactive, HSF1 inhib inactive, Wnt act inactive and MITF TRPM1 HTS inactive.
`CO[C@H](CN(C)C(=O)c1ccccc1F)[C@@H](C)CN([C@H](C)CO)S(=O)(=O)c1ccc(F)cc1` gave esBAF inh inactive.
Screening OC(c1ccc(F)cc1)c1nc(-c2cnc3ccccc3c2)cs1 (centres undefined) returned Wnt act inactive and esBAF inh 48.
For COc1ccc(-c2nc(Cc3ccc(Cl)cc3)no2)cc1OC the results were HSF1 activator inactive, HSF1 inhib inactive and MITF TRPM1 HTS inactive.
For CC(=O)Nc1cc(-c2ccc(Cl)cc2)[nH]n1 the results were HSF1 activator inactive, HSF1 inhib inactive, Wnt act inactive, MITF TRPM1 HTS inactive and esBAF inh 74.
Screening COC(=O)CCC(=O)COc1ccccc1C#N returned HSF1 activator inactive, HSF1 inhib inactive, MITF TRPM1 HTS inactive and esBAF inh inactive.
`C[C@H]1CN([C@@H](C)CO)C(=O)c2cc(/C=C/c3ccccc3)cnc2O[C@@H]1CN(C)Cc1cccnc1` gave esBAF inh inactive.
For O=C(CN(CC1CCCO1)S(=O)(=O)c1ccc(S(=O)(=O)NC2CC2)cc1)Nc1ccccc1 (centres undefined) the results were HSF1 activator 115, HSF1 inhib inactive, MITF TRPM1 HTS inactive and esBAF inh inactive.
Screening Cc1noc(C)c1NC(=O)Nc1ccc2c(c1)C(=O)N([C@@H](C)CO)C[C@@H](C)[C@@H](CN(C)Cc1ccccc1)OCCCC[C@H](C)O2 returned esBAF inh inactive.
`O=C(NC(=S)Nc1cccnc1Cl)c1ccc(F)cc1` gave HSF1 activator inactive, HSF1 inhib inactive, Wnt act 37.1, MITF TRPM1 HTS inactive and esBAF inh inactive.
For COc1ccc(CN(C)C[C@H]2Oc3c(NS(=O)(=O)c4ccc(OC)cc4)cccc3C(=O)N([C@H](C)CO)C[C@H]2C)cc1 the results were esBAF inh inactive.
`CCOC(=O)c1sc(NC(=O)c2ccccc2OC)nc1C` gave HSF1 activator inactive, HSF1 inhib inactive, Wnt act inactive, MITF TRPM1 HTS inactive and esBAF inh inactive.
Screening Cc1ccc(Nc2nc(-c3ccc(F)cc3)cs2)nc1 returned HSF1 activator inactive, HSF1 inhib inactive, Wnt act inactive and esBAF inh 76.
`CNC(=O)C[C@@H]1CC[C@H]2[C@H](COc3ccc(NC(=O)c4cccc(F)c4)cc3C(=O)N2C)O1` gave esBAF inh inactive.
Screening Cc1ccc(NC(=O)C2=C(c3ccccc3)S(=O)(=O)CCS2(=O)=O)cc1 returned HSF1 activator inactive, HSF1 inhib -75, Wnt act inactive and MITF TRPM1 HTS inactive.
Screening C/C(=N/N=C/c1ccccc1O)c1ccccc1O returned HSF1 activator inactive, HSF1 inhib inactive, Wnt act 44, MITF TRPM1 HTS inactive and esBAF inh inactive.
For O=C(Nc1ccc2sccc2c1)c1ccc(Cl)s1 the results were HSF1 activator 72, HSF1 inhib inactive, Wnt act inactive, MITF TRPM1 HTS inactive and esBAF inh inactive.
CN(C(=O)C1CCC(CNS(=O)(=O)c2cccc3cccnc23)CC1)C1CCCCC1 (centres undefined) was read as HSF1 activator inactive, HSF1 inhib inactive, Wnt act inactive, MITF TRPM1 HTS inactive and esBAF inh inactive.
For COc1cccc(CNCc2cccc(OC)c2O)c1O the results were Wnt act inactive and MITF TRPM1 HTS inactive.
CSc1ccccc1OCc1cc(C(=O)NC(C)c2cnn(C)c2)no1 (centres undefined) was read as HSF1 activator inactive, HSF1 inhib inactive, Wnt act inactive, MITF TRPM1 HTS inactive and esBAF inh 54.
Screening O=C(Nc1cccc2cccnc12)c1ccccc1Cl returned HSF1 activator 91, HSF1 inhib inactive, Wnt act inactive and esBAF inh inactive.
For O=C(Nc1cccnc1)c1cn(-c2ccccc2)nc1-c1cccs1 the results were HSF1 activator inactive, HSF1 inhib inactive, Wnt act inactive, MITF TRPM1 HTS inactive and esBAF inh 58.
For COc1ccc(/C=N/NC(=O)c2cccnc2)c(C(=O)O)c1OC the results were HSF1 activator 73, HSF1 inhib inactive, Wnt act inactive, MITF TRPM1 HTS inactive and esBAF inh inactive.
CC1(C)CC(=O)C(C(C2=C(O)CC(C)(C)CC2=O)c2ccc(Br)s2)C(=O)C1 (centres undefined) was read as HSF1 activator 123.8, HSF1 inhib inactive, Wnt act inactive and MITF TRPM1 HTS inactive.
`CCCNC(=O)N(C)C[C@@H]1Oc2cc(C#CCC(C)C)ccc2S(=O)(=O)N([C@@H](C)CO)C[C@@H]1C` gave esBAF inh inactive.
For CCCn1c(N2CCN(C(=O)Nc3ccccc3)CC2)nc2ccccc21 the results were HSF1 activator inactive, HSF1 inhib inactive, Wnt act inactive, MITF TRPM1 HTS inactive and esBAF inh inactive.
For CCNC(=O)C[C@H]1CC[C@@H]2[C@H](COC[C@@H](O)CN2C(=O)C2CCCC2)O1 the results were esBAF inh inactive.
Screening COc1cccc(-c2ccc3c(c2)[C@H]2[C@H](CCN2C(=O)C2CCOCC2)[C@H](CO)N3)c1 returned esBAF inh inactive.
